Article PMC4336329 (PLoS ONE, 2015)
The campaign covered roughly 310,000 compounds. About 14,000 (4.5%) showed an effect of 50% or more. Effects have a minus sign here. The list comes from a sample in which strong results are over-represented; it also holds similar structures and randomly drawn compounds.

Biological target: human ether-à-go-go-related gene (hERG) potassium channel (human, UniProt Q12809)
Assay: primary screen, population patch clamp on CHO cells stably expressing hERG; higher = less effect of the substance
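Note: peak tail current of the secondary pulse compared with the same well before compound.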

human ether-à-go-go-related gene (hERG) potassium channel, sequence (Q12809 whole entry, looked up): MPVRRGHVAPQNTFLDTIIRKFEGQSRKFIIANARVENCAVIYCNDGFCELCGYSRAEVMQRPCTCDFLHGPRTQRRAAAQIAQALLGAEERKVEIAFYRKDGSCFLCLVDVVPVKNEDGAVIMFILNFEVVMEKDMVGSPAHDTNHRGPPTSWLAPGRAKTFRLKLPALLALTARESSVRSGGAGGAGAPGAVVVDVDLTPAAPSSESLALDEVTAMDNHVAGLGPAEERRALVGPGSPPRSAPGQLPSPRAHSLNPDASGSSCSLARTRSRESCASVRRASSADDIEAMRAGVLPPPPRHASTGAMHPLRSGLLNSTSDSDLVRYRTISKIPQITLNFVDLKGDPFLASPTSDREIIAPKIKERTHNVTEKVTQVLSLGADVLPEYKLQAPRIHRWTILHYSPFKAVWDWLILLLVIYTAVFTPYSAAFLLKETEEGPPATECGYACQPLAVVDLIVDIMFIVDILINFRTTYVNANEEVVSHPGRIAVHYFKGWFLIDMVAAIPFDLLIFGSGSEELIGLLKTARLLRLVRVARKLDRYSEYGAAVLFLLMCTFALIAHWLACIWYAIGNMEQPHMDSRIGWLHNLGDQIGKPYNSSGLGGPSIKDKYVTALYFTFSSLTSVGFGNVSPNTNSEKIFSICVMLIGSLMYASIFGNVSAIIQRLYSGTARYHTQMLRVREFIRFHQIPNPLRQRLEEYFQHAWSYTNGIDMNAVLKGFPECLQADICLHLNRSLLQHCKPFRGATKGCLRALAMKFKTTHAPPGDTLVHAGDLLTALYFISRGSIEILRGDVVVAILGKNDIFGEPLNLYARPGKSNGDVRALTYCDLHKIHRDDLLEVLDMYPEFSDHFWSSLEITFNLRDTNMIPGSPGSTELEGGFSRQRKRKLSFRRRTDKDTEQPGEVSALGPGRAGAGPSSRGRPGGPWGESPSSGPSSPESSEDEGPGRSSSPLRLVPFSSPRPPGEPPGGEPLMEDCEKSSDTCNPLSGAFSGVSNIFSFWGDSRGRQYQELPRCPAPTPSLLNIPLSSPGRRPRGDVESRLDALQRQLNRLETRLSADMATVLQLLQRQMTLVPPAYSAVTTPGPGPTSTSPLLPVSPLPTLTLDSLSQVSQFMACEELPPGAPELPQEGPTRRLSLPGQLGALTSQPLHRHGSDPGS

| Compound | hERG current change (%, negative = inhibition) at 10uM [%] |
| --- | --- |
| O=C(Nc1ccccc1)c1cc(-c2ccccc2Cl)no1 | -4.91 |
| Cc1oc(-c2cccc(C(F)(F)F)c2)nc1CN1CCC[C@H]1CO | -35 |
| CC1CN(CCOCCOc2ccccc2-c2ccccc2)CC(C)O1.O=C(O)C(=O)O (stereo not drawn) | -13.5 |
| O=C1N=C(N2CCc3ccccc3C2)S/C1=C\c1ccc(O)cc1 | -20.8 |
| Cc1oc(-c2cccc(C(F)(F)F)c2)nc1CN1CCN(c2ccccn2)CC1 | -52.5 |
| CCOC(=O)C1(CCCc2ccccc2)CCN(C(=O)C2CCCO2)CC1 (stereo not drawn) | -25.7 |
| CCN(CC)CCn1c2c(c(SCC(=O)Nc3ccccc3Cl)nc1=O)CCC2 | -59.8 |
| O=[N+]([O-])c1ccc(C(O)CN2CCN(C/C=C/c3ccccc3)CC2)cc1 (stereo not drawn) | -76.9 |
| O=C(O)/C=C/c1ccc2c(c1)OCCO2 | -25 |
| N=c1c2c(ncn1Cc1ccco1)Oc1c(ccc3ccccc13)C2c1ccccc1 (stereo not drawn) | -26.5 |
| O=C(NCCc1cccc(F)c1)[C@@H]1CSC2c3ccccc3C(=O)N21 (stereo partly drawn) | -13.9 |
| Cc1ccc(C2(C)NC(=O)N(CC(=O)NCc3ccccc3Cl)C2=O)cc1 (stereo not drawn) | 9.54 |
| Cc1cccc(NC(=O)c2c(O)c3ccccc3n(C)c2=O)c1 | 25.8 |
| CCN(CC)CCNC(=O)c1ccc(Sc2ccc(C)cc2)c(NC(C)=O)c1 | -58.2 |
| c1ccc2oc(C3=NNC(=NC4CC4)SC3)cc2c1 | -58.5 |
| Cc1cccc(Nc2nc(N)nc(CN3CCN(c4ccc(F)cc4)CC3)n2)c1 | -73.3 |
| CCN(CC(=O)Nc1ccc(NC(C)=O)cc1)C(=O)Cc1cccc2ccccc12 | 4.98 |
| CCCCCCCNC(=O)C1(CC2CC(c3cccc(Br)c3)=NO2)CCN(C(=O)Cc2ccc(F)cc2)CC1 (stereo not drawn) | -7.08 |
| O=C(CN(C1CCCCC1)S(=O)(=O)c1ccc(Br)cc1)NCc1ccncc1 | -72.9 |
| Cc1ccc(N2C(=O)CC(N3CCN(c4ccccn4)CC3)C2=O)cc1 (stereo not drawn) | -6.04 |
| O=C1CCCCC1C(Nc1ccc(Br)cc1)c1ccccc1 (stereo not drawn) | 4.34 |
| O=C(NCCN1CCOCC1)c1ccccc1N1C(=O)[C@@H]2Cc3c([nH]c4ccccc34)C(c3ccccc3)N2C1=O (stereo partly drawn) | -20.4 |
| CN1C2C=C(N(CCc3c[nH]c4ccccc34)C(=O)c3ccc(Cl)cc3)CC1CC2.Cl (stereo not drawn) | -67 |

| Compound | hERG current change (%, negative = inhibition) at 10uM [%] |
| --- | --- |
| CCCn1c(=O)c(C(=O)Nc2ccccc2C(=O)OC)c(O)c2ccccc21 | 5.91 |
| O=c1c2ccccc2n2c(=S)[nH]nc2n1-c1ccccc1 | 38.4 |
| O=C(N/N=C/c1cc([N+](=O)[O-])ccc1O)C1CC1 | 9.47 |
| O=C(O)c1cc(=O)c2ccccc2[nH]1 | 8.86 |
| COC(=O)c1c(-c2cccs2)csc1NC(=O)CSc1ncnc2sc(C)c(C)c12 | 0.474 |
| Cc1cccc(NC(=O)c2cc(-c3ccc(C)s3)nc3ccccc23)n1 | 5.03 |
| CCCOc1ccc(N2C(=O)CC(N3CCN(c4nc5ccccc5s4)CC3)C2=O)cc1 (stereo not drawn) | 8.46 |
| CCCCCCNS(=O)(=O)c1ccc(OC)c(OC)c1 | -11 |
| CCOc1ccc(-n2cnnn2)cc1S(=O)(=O)N1CCCCC1 | -10.1 |
| COCCCN(C(=O)CCOc1ccc(C)cc1)c1c(N)n(Cc2ccccc2)c(=O)[nH]c1=O | -20.2 |
| COc1cc(CN2CCN(Cc3ccc([N+](=O)[O-])cc3)CC2)c([N+](=O)[O-])cc1OC.O=C(O)C(=O)O | -68.2 |
| O=C(O)C(=O)O.O=C(c1ccccc1F)N1CCN(C2CCC(c3ccccc3)CC2)CC1 (stereo not drawn) | -60.5 |
| O=C(CSc1ccccc1)Nc1nccs1 | -3.78 |
| CN1CCN(c2ccc(S(=O)(=O)N3CCCCC3)cc2NC(=O)/C=C/c2ccc(Cl)c([N+](=O)[O-])c2)CC1 | -17.4 |
| COc1ccc(S(=O)(=O)NCC2CCCN(Cc3cccc(C(C)=O)c3)C2)cc1 (stereo not drawn) | -43.9 |
| COc1ccc(NS(=O)(=O)c2c(C)n(C)c(=O)n(C)c2=O)cc1 | 15.5 |
| O=C(N/N=C/C=C/c1ccccc1)c1n[nH]c2c1CCC2 | 9.22 |
| COc1ccc(CC(=O)Nc2c(C(N)=O)oc3ccccc23)cc1OC | 11.4 |
| CCSc1sccc1C1C(C#N)=C(N)N(c2cccnc2)C2=C1C(=O)CC(C)(C)C2 (stereo not drawn) | -50.4 |
| CCOC(=O)N1CCC(N2C(=O)c3ccccc3C2Nc2c(C)cccc2C)CC1 (stereo not drawn) | -75.1 |
| O=C1CCCC2=C1C(c1ccncc1)c1c(nc(SCc3ccccc3)[nH]c1=O)N2 (stereo not drawn) | 17.7 |
| Cc1cc(C)cc(NC(=S)N2CCN(c3ncccn3)CC2)c1 | 13 |
| CSc1ccc(S(=O)(=O)Nc2ccc(NC(C)=O)cc2)cc1 | -11.3 |

| Compound | hERG current change (%, negative = inhibition) at 10uM [%] |
| --- | --- |
| O=C1c2ccccc2C(=O)c2c1cccc2N1CCN(CCO)CC1 | -69.7 |
| COc1ccc(/C=C2\COc3ccccc3C2=O)cc1OC | -17.1 |
| Cc1ccc(C(=O)N2CCN(c3ccc(C(F)(F)F)cn3)CC2)cc1 | -0.62 |
| Cc1ccc(C2(c3ccc(C)cc3)CC2C(=O)Nc2ccc([N+](=O)[O-])cc2O)cc1 (stereo not drawn) | -2.42 |
| Cn1c(=O)cc(N2CCCCC2)[nH]c1=O | 9.92 |
| O=C(CSc1nc2ccccc2c2nc3ccccc3n12)NCc1ccco1 | -8.55 |
| CC(N=Cc1cc([N+](=O)[O-])ccc1O)c1ccccc1 (stereo not drawn) | 11.7 |
| CC1Cc2ccccc2N1CC(=O)Nc1ccc(S(N)(=O)=O)cc1 (stereo not drawn) | -6.21 |
| CC(C)C(c1nnnn1Cc1cccs1)N1CCN(C2CCCC2)CC1 (stereo not drawn) | -30.9 |
| COc1cccc(C2C(=O)N(C3CCCCC3)CC(=O)N2Cc2ccc(F)cc2)c1 (stereo not drawn) | -43.8 |
| Cc1cc(COC(=O)C2N3C(=O)[C@@H](NC(=O)COc4ccccc4)[C@H]3SC2(C)C)on1 (stereo partly drawn) | -56.2 |
| CC(=O)N1CCC(=NNC(=O)c2cc3ccccc3cc2O)CC1 | 16.8 |
| CC(C)CN1CCN(Cc2cccn2-c2ccc(Cl)cn2)CC1CCO (stereo not drawn) | -64.6 |
| COc1ccc(OCC(=O)NCCS(=O)(=O)N2CCN(c3ccc(F)cc3)CC2)cc1 | -8.69 |
| C/C(CC(=O)Nc1ccc2c(c1)OCO2)=N\NC(=O)OC(C)(C)C | -5.1 |
| Cn1c(=O)oc2cc(S(=O)(=O)NCCC(=O)NCCc3ccccc3)ccc21 | 1.29 |
| CS(=O)(=O)c1ccc(NC(=O)c2cccc(-n3cnnn3)c2)cc1 | 12.1 |
| O=C(C1CCCCC1)N1CCC(CO)(Cc2ccccc2Cl)CC1 | -15.3 |
| CCN(Cc1ccccc1)S(=O)(=O)c1ccc(C(=O)N(CCCN(C)C)c2nc3cc(C)cc(C)c3s2)cc1.Cl | -4.15 |
| O=C(Nc1ccccc1C(F)(F)F)C1CCN(C(=O)c2cccs2)CC1 | 10.5 |
| CN(C)S(=O)(=O)c1ccc2c(c1)C(=NO)c1cc(S(=O)(=O)N(C)C)ccc1-2 | 14.7 |
| O=C(Nc1cc(C(=O)N2CCOCC2)ccc1N1CCCC1)c1cccs1 | -75.9 |
| O=C(NCCCc1ccccc1)C1CCC(=O)N(CCc2ccc(Cl)cc2)C1 (stereo not drawn) | -79.8 |

| Compound | hERG current change (%, negative = inhibition) at 10uM [%] |
| --- | --- |
| Cc1cccn2c(=O)c3cc(C(=O)NCC4CCCO4)c(=N)n(C4CCCCC4)c3nc12 (stereo not drawn) | -77.3 |
| CC(C)(CC(=O)O)CC(=O)N1CCN(c2nc3ccc(Cl)cc3s2)CC1 | 14.2 |
| c1ccc(-c2nnc(SCc3nc4ccccc4[nH]3)n2Cc2ccco2)cc1 | -22.4 |
| CC1(C(=O)NC2CCCCC2)CCC(=O)N1Cc1cccs1 (stereo not drawn) | -0.227 |
| CCCn1c(CN2CCN(C(=O)OCC)CC2)nc2cc([N+](=O)[O-])ccc21 | -64 |
| Cc1cc(C)c(C#N)c(SCc2nnc(-c3ccccc3)o2)n1 | -0.532 |
| Nc1ncnc2c1ncn2C1O[C@H](CO)[C@@H](O)[C@@H]1O (stereo partly drawn) | -8.74 |
| Cn1c(=O)n(Cc2ccccc2)c(=O)c2c1nc1n2CCCN1Cc1ccccc1 | -31.1 |
| O=C(CSc1nnc(-c2ccccc2Br)o1)N1CCN(C(=O)c2ccco2)CC1 | -40.9 |
| CC(=O)C12CCCCC1CC1C3CC(C)C4(O)CC(=O)CCC4(C)C3CCC12C (stereo not drawn) | 21.8 |
| Cc1c(C(O)CN2CCN(Cc3ccc4c(c3)OCO4)CC2)c2ccccc2n1C (stereo not drawn) | -75.6 |
| CN(C(=O)C1CCC(=O)N(CCc2ccc(Cl)cc2)C1)C1CCOCC1 (stereo not drawn) | 10.7 |
| COc1ccc(NC(=O)CSc2c3c(nc4ccccc24)CCCC3)c(OC)c1 | -47.5 |
| O=C(/C=C/c1ccccc1Cl)c1ccccc(=O)c1O | -1.72 |
| CCSC1=N/C(=C\c2ccccc2)C(=O)N1c1ccc(OC)cc1 | 6.36 |
| Cc1cc(Cn2nc(C(=O)NCc3cccc(Br)c3)cc2-c2ccccc2)on1 | -20.3 |
| CCN(CC)c1ccc(/C=C2\SC(N)=NC2=O)cc1 | 7.42 |
| CN(C)CCCNc1ccc(S(N)(=O)=O)cc1[N+](=O)[O-] | -13.1 |
| COc1cc(C(=O)NC2CCCCC2)ccc1OC1CCN(C(C)=O)CC1 | 7.63 |
| CCc1ccc(OCC(=O)NNC(=O)C2CCN(c3ncnc4sc(C)c(C)c34)CC2)cc1 | -45.3 |
| O=C(C1CCCN(Cc2ccc([N+](=O)[O-])cc2)C1)N1CCCCC1.O=C(O)C(=O)O (stereo not drawn) | -28.4 |
